Bioassay records: PubChem, National Center for Advancing Translational Sciences (NCATS)
Pf growth 48h = inhibits P. falciparum growth in the first generation, 48 h; P. falciparum luciferase growth in erythrocytes, 48 h; Potency, µM (top dose mostly 28.7 µM), hits mostly inhibitors; 310,000 compounds, 5.9% hits; AID 504832; active = well fitted inhibition curve with a large enough effect; inconclusive = small, poorly fitted or top-dose-only effect, or another doubt; inactive = no such curve, though single readings can be large or run the other way
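Read-out is firefly luciferase luminescence from an integrated reporter in P. falciparum, so falling signal marks reduced parasite growth. Infected erythrocytes were at 2% hematocrit and 0.1% parasitemia (final) in Albumax-supplemented RPMI 1640.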
SARS PLpro yeast = blocks SARS-CoV papain-like protease in a yeast assay; S. cerevisiae expressing SARS-CoV PLpro, growth rescue; Potency, µM (doses to about 32.9 µM), most hits filed as activators; 330,000 compounds, 0.19% hits; AID 485353; note: nearly all actives have a fitted effect of over 55% in size
NS1 function inh = influenza NS1 inhibition | Potency, µM (top dose mostly 46.1 µM) | 270,000 compounds, 0.4% hits; note: actives are rising curves; nearly all actives have a fitted effect of over 50% in size
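S. cerevisiae expressing influenza A NS1, grown in glucose, washed, then diluted 1:100 into pH 6.0 -URA galactose medium with 23 nl compound. Growth recovery read as OD600; NS1-free strain serves as control.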
RE007 growth inh = less growth of the S. pombe RE007 Vpr strain | S. pombe RE007 Vpr strain, BacTiter-Glo ATP luminescence, 24 h | Potency, µM (top dose mostly 92.2 µM), actives largely listed as inhibitors | 360,000 compounds, 0.21% hits | AID 651644; active = well fitted falling curve with a large enough effect; inconclusive = small, poorly fitted or top-dose-only effect; inactive = no such curve, though single readings can be large or run the other way; note: nearly all actives have a fitted effect of over 50% in size
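Fission yeast strain RE007, carrying one chromosomally integrated HIV-1 vpr copy, was seeded at OD 0.01 in PMG+AL medium with 23 nL pinned compound. After 24 h at 30 °C and 99% humidity, viability was read by BacTiter-Glo luminescence.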
Pf growth 96h = inhibits malaria parasite growth, 96 h; 320,000 compounds, 6.9% hits; P. falciparum luciferase reporter growth, 96 h; Potency, µM (titrated, usually from 28.7 µM), hits mostly inhibitors; active = well fitted inhibition curve with a large enough effect; inconclusive = small, poorly fitted or top-dose-only effect, or another doubt; inactive = no such curve, though single readings can be large or run the other way
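Luminescence readout: decreased luciferase signal marks inhibited growth of reporter-expressing P. falciparum in infected red cells (2% hematocrit, 0.05% parasitemia final), exposed to compound two generations (96 h, 37 C, 5% CO2).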
Large screens that a line does not name were inactive. Most compounds without a hit are left out; they make up all but 9.5% or so of the library. Unless noted, calls come from the whole dose curve.

C=CCn1c(NS(=O)(=O)c2ccccc2)c(S(=O)(=O)c2ccc(C)cc2)c2nc3ccccc3nc21	Pf growth 48h 3.3µM, SARS PLpro yeast inconclusive, NS1 function inh inconclusive, Pf growth 96h inconclusive
Cc1cccn2c(=O)c(/C=C(\C#N)S(=O)(=O)c3ccccc3)c(Oc3ccc(Cl)cc3)nc12	Pf growth 48h inconclusive, Pf growth 96h 11.7µM
O=C(CNS(=O)(=O)c1ccc(Br)s1)NCCc1ccc(Cl)cc1	none
Cc1ccc2c(c1)c1c(n2C)-c2[nH]ncc2CC1	RE007 growth inh 20µM
O=C(COc1ccc(-c2nnco2)cc1)Nc1ccc(C(F)(F)F)cc1	Pf growth 48h inconclusive (no result: NS1 function inh)
Cc1ccc(SCc2cc(=O)[nH]c(/N=C(\N)Nc3ccccc3Sc3ccccc3)n2)cc1	Pf growth 48h inconclusive, Pf growth 96h 10.4µM
O=C1C=CC(=O)c2c(O)c(N3CCN(CCO)CC3)c(Cl)c(O)c21	RE007 growth inh 63µM (no result: Pf growth 48h, SARS PLpro yeast, NS1 function inh, Pf growth 96h)
CN(C)CCN(Cc1ccccc1)C(c1cc2ccccc2o1)c1nnnn1C(C)(C)C (stereo unspecified)	none (no result: Pf growth 48h, SARS PLpro yeast, NS1 function inh, Pf growth 96h)
OCCN1CCN(c2cc(C(F)(F)F)nc3c(F)cccc23)CC1	Pf growth 48h inconclusive
CC(C)Cn1cc(C(=O)NCCCOC(C)C)c2c3ccccc3n(C)c2c1=O	Pf growth 96h inconclusive (no result: Pf growth 48h)
COc1ccc(CN2C(=O)C(CC(C)C)Nc3ncnc(N4CCOCC4)c32)cc1 (stereo unspecified)	Pf growth 48h inconclusive, Pf growth 96h inconclusive (no result: NS1 function inh)
O=C(c1ccccc1)N1CCN(C(=O)c2nn3c(C(F)(F)F)cc(-c4ccccc4)nc3c2Br)CC1	Pf growth 48h 8.3µM
CC(=O)c1ccc(N2CCN(C(=O)c3nn(Cc4ccccc4)c(=O)c4ccccc34)CC2)cc1	Pf growth 48h 3.7µM (no result: NS1 function inh)
CCn1c(C)nc2cc(-c3nnc(-c4c(-c5ccccc5)noc4C)o3)ccc21	Pf growth 48h 9.3µM
COc1ccc(-c2csc(NC(=O)CSCC(=O)Nc3cc(C)on3)n2)cc1	none (no result: NS1 function inh)
COc1cc(NS(=O)(=O)c2ccc(NS(=O)(=O)c3ccc(C)cc3)cc2)nc(OC)n1	Pf growth 96h 1.85µM
C=CCOC(=O)c1cc(-c2ccc(/C=C3\C(=O)NC(=O)C(C#N)=C3C)o2)ccc1Cl	RE007 growth inh 40µM (no result: Pf growth 48h)
O=C(Nc1cccc(-c2cccc(F)c2)c1)C1CCN(Cc2ccc(CO)o2)CC1	none
O=C(CSc1ccc2nnc(CCNC(=O)c3ccccc3)n2n1)NCCc1ccccc1	none
CCOC(=O)Cn1nnnc1CN(Cc1ccccc1)Cc1cc2cc(CC)ccc2[nH]c1=O	Pf growth 96h 11.7µM
Cc1cc(C)n(-c2ccc(C(=O)Nc3ccc(C)c(S(=O)(=O)N(C)C)c3)cc2)n1	Pf growth 48h inconclusive, Pf growth 96h 12µM
Cc1ccc(CNC(=O)c2nnc(CS(=O)(=O)c3ccccc3)o2)cc1	Pf growth 48h inconclusive, Pf growth 96h inconclusive
CC(=O)N1N=C(c2ccc([N+](=O)[O-])cc2)CC1c1ccccc1Cl (stereo unspecified)	Pf growth 48h inconclusive
O=C(COc1ccc(S(=O)(=O)N2CCCCC2)cc1)N1CCCCCC1	Pf growth 48h inconclusive, Pf growth 96h 13µM
O=C(O)C1C2OC3C(OC(=O)C31)C2Br (stereo unspecified)	none (no result: Pf growth 48h, SARS PLpro yeast, NS1 function inh, Pf growth 96h)
CC(C)[C@H](NC(=O)c1ccccc1F)C(=O)OCCN1C(=O)c2ccccc2C1=O	none (no result: Pf growth 48h, NS1 function inh, Pf growth 96h)
CCCCC(c1nnnn1Cc1ccco1)N1CCN(c2nc3ccccc3s2)CC1 (stereo unspecified)	Pf growth 48h 9.28µM (no result: Pf growth 96h)
CN(C)c1nc2c(Br)c(Br)c(Br)c(Br)c2[nH]1	none (no result: Pf growth 48h, SARS PLpro yeast, RE007 growth inh, Pf growth 96h)
CS(=O)(=O)N1N=C(c2cccs2)CC1c1ccccc1 (stereo unspecified)	Pf growth 48h inconclusive, Pf growth 96h inconclusive
COc1cc2cc(C(=O)Nc3ccccc3)c(N)nc2cc1OC	Pf growth 48h 2.33µM, Pf growth 96h inconclusive
O=C(CN(Cc1ccco1)C(=O)CNS(=O)(=O)c1ccc(Cl)cc1)NCC1CCCO1 (stereo unspecified)	Pf growth 48h 1.9µM
Cc1cc(Cl)c2oc(C(=O)N3CCN(c4cccc(C)n4)CC3)c(C)c2c1	Pf growth 96h 3.7µM
C=CCC[C@@H](Cc1ccc(F)cc1)C(=O)OC[C@@H](Cc1ccccc1)NC(=O)[C@@H](CC=C)CC(=O)N[C@@H](CO)Cc1ccccc1	none (no result: Pf growth 48h, NS1 function inh, Pf growth 96h)
CCn1cc(S(=O)(=O)N2CCc3ccccc3C2)cn1	none
CC(C)C(N)c1csc(Nc2ccc(C(=O)c3ccccc3)cc2)n1 (stereo unspecified)	none (no result: Pf growth 48h, SARS PLpro yeast, NS1 function inh, Pf growth 96h)
COc1ccc(-c2cc(C(=O)Nc3ccc(O)cc3)c3ccccc3n2)cc1OC	Pf growth 48h 6.57µM, Pf growth 96h inconclusive
O=C1OC(O)c2cccc3cccc1c23 (stereo unspecified)	none (no result: Pf growth 48h, SARS PLpro yeast, NS1 function inh, Pf growth 96h)
